# From ChEMBL document CHEMBL4296182, “CO-ADD screening of NIH NCI Diversity Set V”
# For part of these data: Results with a measured potency or affinity are listed apart.
# Experiments:
# [1] = system: Staphylococcus aureus; assay: Antibacterial activity against Staphylococcus aureus MRSA ATCC 43300 (CO-ADD:GP_020); MIC in CAMBH media using NBS plates, by Resazurin F(560/590); type: functional; details: Concentration 20 uM, ASSAY_TEST Inhibition of Bacterial Growth, detection method Resazurin, Fluorescence (ex560/em590), MEDIA CAMHB, plate type 384well, CORNING #3640, time 18 hr
# [2] = system: Acinetobacter baumannii; assay: Antibacterial activity against Acinetobacter baumannii ATCC 19606 (CO-ADD:GN_034); MIC in CAMBH media using NBS plates, by Resazurin F(560/590); type: functional; details: Concentration 20 uM, ASSAY_TEST Inhibition of Bacterial Growth, detection method Resazurin, Fluorescence (ex560/em590), MEDIA CAMHB, plate type 384well, CORNING #3640, time 18 hr
# [3] = system: Escherichia coli; assay: Antibacterial activity against Escherichia coli ATCC 25922 (CO-ADD:GN_001); MIC in CAMBH media using NBS plates, by Resazurin F(560/590); type: functional; details: Concentration 20 uM, ASSAY_TEST Inhibition of Bacterial Growth, detection method Resazurin, Fluorescence (ex560/em590), MEDIA CAMHB, plate type 384well, CORNING #3640, time 18 hr
# [4] = system: Klebsiella pneumoniae; details: Concentration 20 uM; ASSAY_TEST Inhibition of Bacterial Growth; detection method Absorption (OD600); MEDIA CAMHB; plate type 384well; NBS; CORNING #3640; time 18 hr
# [5] = system: Candida albicans; details: 20 µM
# [6] = system: Cryptococcus neoformans; details: Concentration 20 uM; ASSAY_TEST Inhibition of Fungal Growth; detection method Resazurin; Absorption (OD600-OD570); plate type 384well; NBS; CORNING #3640
SMILES,Inhibition [1],Inhibition [2],Inhibition [3],Inhibition [4],Inhibition [5],Inhibition [6]
Nc1ncnc2c1ncn2C1C=C(CO)C(O)C1O (centres undefined),4.94%,-16.45%,9.33%,9.87%,1.07%,-6.12%
Cc1n[nH]c2c([N+](=O)[O-])c(=O)[nH]c(=O)n12,3.86%,-12.95%,12.3%,7.43%,0.29%,-13.65%
Nc1n[nH]c(-c2ccccc2)n1,11.8%,-13.69%,16.83%,8.63%,-1.64%,-8.71%
Oc1ccnc2c(Cl)cccc12,7.28%,2.93%,-8.1%,5.9%,3.54%,14.14%
CSc1c(N(C)C)c(=O)c1=S,-5.31%,-13.14%,11.42%,6.17%,1.7%,-16.36%
Nc1nc2c[nH]c(N)nc-2n1,-4.21%,2.13%,5.84%,7.49%,3.2%,-2.1%
Oc1nccc(SCc2ccc(Cl)cc2Cl)n1,9.05%,6.51%,5.78%,11.54%,6.12%,-13.08%
COc1cc(/N=N/c2cccc(S(N)(=O)=O)c2)c2ccccc2c1N,-2.34%,3.92%,-3.15%,14.2%,0.44%,-17.61%
Cc1c(CCO)c(=O)n2n1CCCC2,-14.7%,-6.34%,-10.48%,7.18%,-0.03%,3.75%
Cc1nnc(-n2cccc2)s1,4.2%,-10.69%,7.04%,-0.01%,2.45%,-10.77%
COc1cc(NCc2ccccc2O)c2ncccc2c1,-0.91%,-6.99%,7.11%,7.53%,4.54%,-12.51%
c1ccc(-n2c3ccccc3c3ccccc32)cc1,0.65%,-3.58%,6.48%,0.88%,5.95%,11.23%
CC(C)c1cc(C(F)(F)F)nc(NNc2nc(C(C)C)cc(C(F)(F)F)n2)n1,18.88%,-11.48%,9.37%,26.13%,9.95%,-5.35%
O=C1c2ccccc2NC(c2cc(Cl)cc(Cl)c2O)N1CCc1ccccn1 (centres undefined),27.48%,-1.5%,9.13%,12.19%,2.81%,-0.4%
Cc1nc(N)nc(Nc2ccc(C#N)cc2)c1Br,13.25%,-2.28%,22.67%,5.37%,0.12%,-9.52%
CN(C)/C=N/c1ccc(Cl)c(Cl)c1,2.81%,14.75%,-10.37%,19.84%,8.37%,-5.94%
Cc1nc2nc(C(F)(F)F)[nH]c2nc1C,10.93%,9.55%,-5.58%,7.77%,3.03%,-5.2%
Nc1ccc2c(c1Cl)C(=O)c1ccc(N)c(Cl)c1C2=O,3.14%,-5.21%,14.11%,8.12%,-1.01%,17.48%
CC(C)c1ncc(CO)n1Cc1c(Cl)cccc1Cl,10.51%,3.11%,9.5%,7.27%,0.71%,-9.37%
